From publication PMC12136788
Substitutions are numbered along the chain they refer to. Whole data set: some 24,000 sequences, median “enrichment r” near 0.99, cut for the highest 2% near 3.7. What follows is part of a selection rich in the highest values, with near analogues and random picks from the rest.

T1: UNK ZnF1-3 (human, UniProt Q9C0B0 31-174)
T1 sequence: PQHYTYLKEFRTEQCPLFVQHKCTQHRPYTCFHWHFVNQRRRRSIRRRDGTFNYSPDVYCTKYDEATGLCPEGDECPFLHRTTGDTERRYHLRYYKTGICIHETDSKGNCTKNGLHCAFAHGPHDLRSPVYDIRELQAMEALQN

B1: chr1:10024197:10024198:-_ENSMUSG00000025917_ENSMUST00000027050|mus_mus|FALSE|FALSE (ssRNA)
RNA: GGGAGUUCUACAGUCCGACGAUCCAGCAUCUGUGUACUAACAUCAAUCCCGGAGAGCCAGCAGCCAUAACCAGGGUGGCUAUGAUACCAACCGAUUGCAUUCUCAAGGCGGCCAACCUGUUUGGCAUUUUCUAUGUAUGCAGCCAACAGAGGAUUGAGCAUCA
B2: chr1:225700702:225700703:-_ENSG00000154380_ENST00000366843|hu_hu|motif|central (ssRNA)
RNA: GGGAGUUCUACAGUCCGACGAUCACCAAUAGCAUUCCCUCCACUUGGGAAAGAGGUAUCCUCCAUCCGUGACACUUUCCGGAGUUUUGCUCCGGCAAUUGCAGCUGCAAGUCCAGUUAAAGGGCGAUUGUCUUCUGACAUGGACAACAGAGGAUUGAGCAUCA
B3: chr14:78183846:78183847:+_ENSG00000119705_ENST00000557342|hu_hu|hu_hu_hu_mus_False|58_98 (ssRNA)
RNA: GGGAGUUCUACAGUCCGACGAUCUCUCAGAAAUCUUUCUUUCUUUUAUGUUUGAGCUCCGUGCAAAGCCUUUGCUCUUCUAGUGUGAACGUGGAUCUAUGGGAGGGAAAGCACUGUCAGAAAAGGUAAUUUUUUUUUUAAAGACAACAGAGGAUUGAGCAUCA
B4: chr6:21597833:21597834:+_ENSG00000124766_ENST00000244745|hu_mus|FALSE|FALSE (ssRNA)
RNA: GGGAGUUCUACAGUCCGACGAUCAAAGUUAAAACUCUAGCCCUUCAGUGAAGGAGACGUAAAAUGGCGUGGGUAACAACACUAGAAAAAAAAAAAAAACGAAGAAAAAGAAAGAAAAUAAAAAAGAAGAUAAAGAAACGAGGUCAACAGAGGAUUGAGCAUCA
B5: chr1:100342015:100342016:+_ENSG00000162688_ENST00000361915|hu_hu|motif|central (ssRNA)
RNA: GGGAGUUCUACAGUCCGACGAUCAGAUUCUUCCAUGGAGAAGUCUAUCUCUUCAAAUGGGAAAGUAAAAUACCUGGUAACGGAAGGAUGCUUUCUAGUGACAGGUCCUAGUUUUGGACCAUGGCCAGCCAGUCGUUCAUAAAACAACAGAGGAUUGAGCAUCA
B6: chr2:48026839:48026840:+_ENSG00000116062_ENST00000540021|hu_hu|hu_hu_hu_mus_False|28_88 (ssRNA)
RNA: GGGAGUUCUACAGUCCGACGAUCAUAGUGAGCCACUAGCGUCCUAAAUCUCGAACAGUGGCGGUCAUCCGAAAACUGGCCGAUGAAAAACUUGCCCAGUGAAGUGUCAACAAAGCAAACACCAUACACACGAGUGUGACCAGACAACAGAGGAUUGAGCAUCA
B7: chr6:21597833:21597834:+_ENSG00000124766_ENST00000244745|hu_mus|motif|central (ssRNA)
RNA: B4 RNA with U82G, A83G
B8: chr17:32491106:32491107:-_ENSMUSG00000024050_ENSMUST00000163107|mus_hu|FALSE|FALSE (ssRNA)
RNA: GGGAGUUCUACAGUCCGACGAUCAUCGAUAACCAAAAUGUGGCCACUGAAAAAAGUUAAAAGGUCAAUCAGCUCCUGGCUUCUAGCUGGCCCAGGAUUGCAAAAUAAAAAGAUCCACGUUCCUUAUUCUCUACACAAAACGCGCAACAGAGGAUUGAGCAUCA
B9: 75522086_75522670_732_CDS_ENSMUSG00000026213_ENSMUST00000113553|mouse|control|control (ssRNA)
RNA: GGGAGUUCUACAGUCCGACGAUCCAGGAGACGCAGGGAGCUGUCUAAGCUCCUGAGCGCAUUGUAGCUGAAGUCGGCAGAAAGCAAGGCUAGCCAGGGGAGGGCAGAGCAGAGAUCCCCACCACAGGCUGACAAGAGCUCCUCCAACAGAGGAUUGAGCAUCA
B10: chr1:244855233:244855234:+_ENSG00000121644_ENST00000302550|hu_mus|hu_hu_hu_mus_True|28_88 (ssRNA)
RNA: GGGAGUUCUACAGUCCGACGAUCCAUCAGAUGGUAGGCGUUGCCCUUGUAUUCUUUCCCCAGUUCUUCUACAAUUUUCUCUAUAUCAUCUUCUAGAAAGUCCGUACUCCCUAAAACAACAGCUUCUUUAAAUUUAAAUGUUUCCAACAGAGGAUUGAGCAUCA
B11: chr7:118222036:118222037:-_ENSMUSG00000005610_ENSMUST00000162415|mus_mus|FALSE|FALSE (ssRNA)
RNA: GGGAGUUCUACAGUCCGACGAUCAUCAAAGUUUGGUGCAUCUUCUGCCAAUCGCAGACAUAGCUGAGCAUACAGCGAGCUAUACUUUGGCUCUUCUAAGGCUUUGUCCACAAUCAGCAGUAUGACCCCUUUAAGGAUGAGUUUCAACAGAGGAUUGAGCAUCA
B12: chr18:38477064:38477065:+_ENSMUSG00000060450_ENSMUST00000072376|mus_hu|motif|central (ssRNA)
RNA: GGGAGUUCUACAGUCCGACGAUCUGCAGAUAUAAUUCAAGAACAUUCAGCUUGGGAAUAUAUUAAGCUUUCUCCGGUUCCAGCAGAGGAAAUAAAAACAUGUGUUCCUGGAAUUAAUAUUAAAAUCAUCCUUACAAACAGAAGCAACAGAGGAUUGAGCAUCA
B13: chr9:122046571:122046572:+_ENSMUSG00000038145_ENSMUST00000120173|mus_mus|FALSE|FALSE (ssRNA)
RNA: GGGAGUUCUACAGUCCGACGAUCCUGAAAUUUGUUGCUGAAGCCAAAGUCUGUCAACUUCACAAGACCUUGUUUUUCAAAAAAGACUACAUUCUCUGGUUUCAAGUCUCUGUGGACCACAUGGAGUUUAUGGCAAUAAGAUAUCAACAGAGGAUUGAGCAUCA
B14: chr1:46159212:46159213:+_ENSG00000159596_ENST00000372025|hu_mus|hu_hu_hu_mus_True|38_58 (ssRNA)
RNA: GGGAGUUCUACAGUCCGACGAUCUCUGAUCCCUCCCAAGAAAGCUAGGAAACCGGCUCCAUAAGCCAUCUGAGUGAAAGCUAAUAUGGGGAUAUAAGUUUUUGUCAUUACCAUGAGAAGUGGGGGAGCAGUAAAGGGGAUUAACAACAGAGGAUUGAGCAUCA
B15: chr15:25293464:25293465:-_ENSMUSG00000045763_ENSMUST00000058845|mus_mus|motif|central (ssRNA)
RNA: GGGAGUUCUACAGUCCGACGAUCAAAAAUAUCUGGAGAGGAAAAAUGGAGGGUUGGCAUUGAGAUACAUGUGGACAAGCGGAGUGGGCUCCGUCUGAAAGUUGGCAUUCAUCCACGAACGUUUAAAAAAAUACCAAAAAAAUUCAACAGAGGAUUGAGCAUCA
B16: chr15:25293464:25293465:-_ENSMUSG00000045763_ENSMUST00000058845|mus_hu|FALSE|FALSE (ssRNA)
RNA: GGGAGUUCUACAGUCCGACGAUCAAAAAUAUCUGGAGAGGAAGAAUGGAGGAUUGGCAUUGAGAUCCAUGUGGACAAGCUAAGUGGGCUCUGUCUGAAAGCUGGCAUUCAUCCACAACAUUAAAAAAAUAUCAAAAUAAGAAACAACAGAGGAUUGAGCAUCA
B17: chr15:25293464:25293465:-_ENSMUSG00000045763_ENSMUST00000058845|mus_hu|motif|central (ssRNA)
RNA: B16 RNA with U80G, A81G
B18: chr5:128448638:128448639:+_ENSG00000066583_ENST00000173527|hu_mus|hu_hu_hu_mus_False|8_98 (ssRNA)
RNA: GGGAGUUCUACAGUCCGACGAUCGGCACUCGCCUUAAUUAGAUUCUGAAUUUCCUUGAACUUCGGGUGGUCUUUGUCAGCCACCAGCUGUAGGAGGACAGCCUCACUAGUGGUCACGAUGAUCCCAGUUCGAGCGAGACGCUCCAACAGAGGAUUGAGCAUCA
B19: chr12:39763582:39763583:-_ENSG00000139116_ENST00000544797|hu_mus|hu_hu_hu_mus_False|1_28 (ssRNA)
RNA: GGGAGUUCUACAGUCCGACGAUCCUCUAGGAACUGGGCAUUCACUUUGAAUUCAGGAGGGGGCAGCCCGUUUUUAAUCGCUGAGGUCUUUUUCUCAUCAAUACUCUUAAAAAGGUGUCUAACAGCACGAGAGAUGAUACCCAGCAACAGAGGAUUGAGCAUCA
B20: chr2:48034705:48034706:-_ENSG00000138081_ENST00000403359|hu_hu|FALSE|FALSE (ssRNA)
RNA: GGGAGUUCUACAGUCCGACGAUCCAUAGAAAGAACGUACAUACUGGGACAUGAGUACAGUUACAGCAAGUCUAGGUGUGCUAACAAAACAGGGCACAUUCAAGUACAGUAAGAUUUUGCUUGAAAUUAAAAACAAACUACAUGCAACAGAGGAUUGAGCAUCA
B21: chr15:74751088:74751089:-_ENSG00000138629_ENST00000361351|perfect_dup|FALSE|FALSE (ssRNA)
RNA: GGGAGUUCUACAGUCCGACGAUCCGGGUCUGGAACAGAUUCCUGGAGCUUGCCAGCAAUAAGCUGCUUCAGAAAUGAAAUGCUAUAGCCCCCUAGGGAAUAUUCUCCCAGUUCUGUCUCUGGCAACUGAAGAAUAGAUUUUGGCAACAGAGGAUUGAGCAUCA
B22: chr1:153198750:153198751:+_ENSMUSG00000023150_ENSMUST00000023918|perfect_dup|FALSE|FALSE (ssRNA)
RNA: GGGAGUUCUACAGUCCGACGAUCUUCUGGAUUGAGAUCAUCCAACUUCACAUGAGAAACUCCAUGAGGGUCACUGUCACUAUUGAAGAUUUCAAAUAGAUAGGGGCUACAGCAAGCCAGGACUGCCCUGUGUGCUAGCAUCUCCAACAGAGGAUUGAGCAUCA
B23: chr8:86505109:86505110:+_ENSMUSG00000005469_ENSMUST00000005606|mus_mus|motif|central (ssRNA)
RNA: GGGAGUUCUACAGUCCGACGAUCCUUGUGCUUCACCAGCAUCACUCGCCCAAAGGAGCCGGUGCCAAGGGUCUUGAUUCGGUCAAACUGAUCCAACUGGGCUGUAUUCUGAGAAGGGGUCUCCCAUUUUUUCAGGAAAUCUUCCAACAGAGGAUUGAGCAUCA
B24: chr3:100366718:100366719:-_ENSMUSG00000008763_ENSMUST00000008907|mus_hu|FALSE|FALSE (ssRNA)
RNA: GGGAGUUCUACAGUCCGACGAUCAUUCUUAAAGAAAAAUCUAUUAUCUGUUAGCAUGAUUGGAGCACUGCAAUGUAUAUGCUAGUAAUAUGGUGUGUAAUUUCACAAGCAAUUUUAUGAGUUCUGCAAUUGCUAGGCUCAAACCAACAGAGGAUUGAGCAUCA
B25: chr1:153198750:153198751:+_ENSMUSG00000023150_ENSMUST00000023918|perfect_dup|FALSE|FALSE (ssRNA)
RNA: GGGAGUUCUACAGUCCGACGAUCUUCUGGAUUGAGAUCAUCAAAUUUAACGUGAGAAAUUCCAUGAGGAUCACUAUCACUAUUAAAGAUUUCAAAUAAAUAGGGACUGCAGCAAGCUAGCACUGCUCUGUGUGCUAACAUUUCCAACAGAGGAUUGAGCAUCA

Target: T1, UNK ZnF1-3
Assay: nsRBNS (natural sequence RNA bind-n-seq); RBNS binding buffer (assumed for nsRBNS): 25 mM Tris pH 7.5, 150 mM KCl, 3 mM MgCl2, 0.01% Triton X-100, 500 ug/ml BSA, 20 U/ml SUPERase-In, 4 C; UNK is unkempt and MSI1 is Musashi-1; names of the RNAs are library labels; protein concentration not given here; high values mean tight binding

| Binder | binding signal |
| --- | --- |
| B1 | 1.5 enrichment R |
| B2 | 0.794 enrichment R |
| B3 | 1.14 enrichment R |
| B4 | 7.3 enrichment R |
| B5 | 0.918 enrichment R |
| B6 | 1.25 enrichment R |
| B7 | 5.74 enrichment R |
| B8 | 1.24 enrichment R |
| B9 | 1.21 enrichment R |
| B10 | 1.19 enrichment R |
| B11 | 0.544 enrichment R |
| B12 | 2.14 enrichment R |
| B13 | 0.833 enrichment R |
| B14 | 1.29 enrichment R |
| B15 | 3.28 enrichment R |
| B16 | 15.3 enrichment R |
| B17 | 8.1 enrichment R |
| B18 | 0.656 enrichment R |
| B19 | 1.45 enrichment R |
| B20 | 1.25 enrichment R |
| B21 | 1.14 enrichment R |
| B22 | 5.29 enrichment R |
| B23 | 1.11 enrichment R |
| B24 | 0.664 enrichment R |
| B25 | 5.29 enrichment R |
